RORg inh: inhibitors of mouse ROR gamma transcriptional activity; Potency, µM (doses to about 53.6 µM), actives largely listed as inhibitors; Drosophila S2 Gal4-RORgamma UAS-luciferase reporter, 20 h; actives 5.4% (n = 310,000); AID 2551; note: nearly all actives have a fitted effect of over 60% in size
Target sequence (P51450 whole entry, looked up, the tested form may be a part): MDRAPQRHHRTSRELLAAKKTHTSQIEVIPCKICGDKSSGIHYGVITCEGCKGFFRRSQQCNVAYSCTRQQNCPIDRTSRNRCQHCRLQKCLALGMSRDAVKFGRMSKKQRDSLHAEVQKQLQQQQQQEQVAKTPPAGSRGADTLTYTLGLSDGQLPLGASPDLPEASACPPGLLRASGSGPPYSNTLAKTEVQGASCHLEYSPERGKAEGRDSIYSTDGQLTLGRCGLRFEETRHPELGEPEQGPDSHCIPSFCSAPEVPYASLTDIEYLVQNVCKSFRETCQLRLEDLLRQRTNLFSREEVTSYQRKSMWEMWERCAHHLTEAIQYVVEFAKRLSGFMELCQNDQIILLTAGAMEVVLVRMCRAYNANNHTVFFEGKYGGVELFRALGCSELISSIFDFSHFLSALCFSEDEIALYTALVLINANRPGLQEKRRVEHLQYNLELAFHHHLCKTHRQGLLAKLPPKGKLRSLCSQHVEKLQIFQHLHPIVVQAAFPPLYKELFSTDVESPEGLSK
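Schneider cells (Drosophila), stable Gal4 DBD–ROR gamma + UAS-luc; 1 hr cmpd preincubation; Cu2+ induction 700 uM final; 20 hr ambient; luminescence.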
TDP1 cell CPT: growth inhibition of DT40 Tdp1-/-;hTDP1 cells with camptothecin (screen for TDP1 inhibitors); chicken DT40 Tdp1-/-;hTDP1 cells + 20 nM CPT, ATP luminescence, 48 h; actives 12% (n = 420,000); Potency, µM (doses to about 46.2 µM), actives largely listed as inhibitors; note: nearly all actives have a fitted effect of over 55% in size
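Chicken DT40 Tdp1-/- cells complemented with human TDP1, 400 cells/well, exposed to compounds plus 20 nM camptothecin for at least 48 h at 37 C; viability read as ATP content by CellTiter-Glo luminescence.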
DT40 TDP1 no CPT: qHTS for Inhibitors of human tyrosyl-DNA phosphodiesterase 1 (TDP1): qHTS in cells in absence of CPT | Potency, µM (series often up to 46.2 µM), hits mostly inhibitors | actives 15% (n = 420,000) | DT40 Tdp1-/- hTDP1 cells, no CPT, ATP luminescence, 48 h; note: nearly all actives have a fitted effect of over 55% in size
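Chicken DT40 Tdp1-/- cells stably complemented with human TDP1 were seeded at 400 cells/well with DMSO in place of 20 nM camptothecin. After compound pinning, cells grew at least 48 hr at 37 °C; viability read by CellTiter-Glo luminescence.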
ELG1 DNA repair: blocks ELG1-dependent DNA repair in HEK293T cells; Potency, µM (highest dose often 46.1 µM), hits mostly inhibitors; actives 2.3% (n = 330,000); HEK293T ELG1-luciferase reporter, luminescence, 16 h; DNA damage induced by 5-fluorouridine; note: nearly all actives have a fitted effect of over 55% in size
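In this reporter screen, reduction of luminescence relative to DMSO vehicle indicated activity. Compounds and 5-fluorouridine were added together to 2,000 cells per well, incubated for 16 hr at 37 °C, then developed with ONE-Glo.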
IL1B secr inh: blocks inflammasome-driven IL-1 beta release | activity change, % at 57.5 µM | actives 4.7% (n = 360,000) | THP-1 LPS/ATP IL-1B secretion, AlphaLISA, 16 h; active compounds read low; in the data active = activity change below about -50%; inconclusive = mostly about -30% to -49%
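THP-1 cells pretreated 1 hr with compounds (up to 57.5 uM final), then stimulated with LPS (250 ng/mL final) plus ATP (1.25 mM final); secreted IL-1B measured by AlphaLISA after 16 hr, decreased signal indicating inhibition.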
VP16 counter: inhibits Gal4-VP16 luciferase reporter, ROR gamma counter-screen; Drosophila S2 Gal4-VP16 UAS-luciferase, luminescence, 20 h; Potency, µM (highest dose often 53.6 µM), actives largely listed as inhibitors; actives 3.5% (n = 310,000); AID 2546;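 note: Gal4-VP16 expression switched on by copper sulfate through the metallothionein promoter; nearly all actives have a fitted effect of over 50% in size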
Hits are given with their value; - = inactive; ? = inconclusive; . = no result given; [ ] = dose if it differs, or a comment. Only some compounds are listed: those with a hit (about 21% of all), similar ones and a draw of the others. Unless noted, calls come from the whole dose curve; as a rule, active = well fitted curve in the direction sought with a large enough effect; inconclusive = small, poorly fitted or top-dose-only effect, or another doubt; inactive = no such curve, though single readings can be large; an effect the other way counts as inactive or inconclusive.

SMILES | RORg inh | TDP1 cell CPT | DT40 TDP1 no CPT | ELG1 DNA repair | IL1B secr inh | VP16 counter
COc1ccc(C(=O)O/N=C(\N)c2cccc(C)c2)cc1OC | 1µM | ? | - | ? | ? | ?
CC(=O)NCc1c(I)c(NC(C)=O)c(I)c(C(=O)O)c1I | - | - | - | . | . | -
Cc1ccc(CNC(=O)c2cnc(N3CCCC3)nc2C)cc1 | . | - | - | . | . | .
O=C(O)C1CC=CC2CCN(C3CC3)C(=O)C21 (stereo unspecified) | - | . | . | . | . | -
O=C(O)c1ccc(CNc2ncnc3nc[nH]c23)cc1 | . | - | - | . | . | .
CCCCN(C(=O)C1CC(=O)N(CCc2ccc(OC)c(OC)c2)C1)c1c(N)n(CCCC)c(=O)[nH]c1=O (stereo unspecified) | . | - | - | - | - | .
N#CC1=C(N)Oc2c(ccc3cccnc23)C1c1ccccc1 (stereo unspecified) | - | 5.2µM | 4.1µM | 13µM | - | -
CC1CCN(CCCNC(=O)CN2C(=O)CSc3ccc(S(=O)(=O)N4CCC(C)CC4)cc32)CC1 | - | ? | 15µM | ? | ? | -
CC(C)[C@H](NS(=O)(=O)c1ccccc1F)C(=O)NC1CCCCC1 | . | - | - | 5.17µM | - | .
Cc1ccc(-n2nnnc2SCC(=O)NCC2(N3CCOCC3)CCCCC2)c(C)c1 | . | ? | 16µM | ? | - | .
CSCCC(NS(=O)(=O)c1cccc(C(F)(F)F)c1)C(=O)N(C)CCOc1ccc(Cl)cc1 (stereo unspecified) | . | ? | ? | ? | -57.5 | .
O=C(NCc1ccncc1)c1nc(-c2ccc(C(F)(F)F)cc2)no1 | ? | 15µM | 8.2µM | - | ? | ?
CCOc1ncccc1C(=O)OCC(=O)N(CC(C)C)c1c(N)n(Cc2ccccc2)c(=O)[nH]c1=O | . | - | - | - | - | .
Cc1cccc(NC(=O)C(=O)NCC(c2cccnc2)N2CCOCC2)c1 (stereo unspecified) | . | - | - | . | . | .
COc1cc(/C=C/c2ccc3cccc(O)c3n2)cc(Br)c1OC | 1.26µM | 11.6µM | 18.4µM | ? | ? | 5.01µM
COc1ccc(NC(=O)CN2C(=O)C(=O)N(C3CCCC3)C2=O)c(OC)c1 | . | - | - | ? | - | .
OC(CN1CCN(Cc2ccccc2)CC1)Cn1c2ccccc2c2ccccc21 (stereo unspecified) | - | 23µM | ? | - | - | ?
O=C(c1cccc(F)c1)N1CCC2(CCCN(C(c3ccccc3)c3ccccc3)C2)CC1 | - | ? | ? | . | . | -
Cc1ccc(Cl)cc1NC(=O)Cn1c(=O)oc2cc(S(=O)(=O)N3CCCC3)ccc21 | . | 23µM | 9.2µM | . | . | .
CC[C@H](C)[C@H](NC(=O)CNC(=O)[C@H](CC(C)C)NC(=O)[C@H](CC(C)C)NC(=O)[C@H](CCC(N)=O)NC(=O)[C@H](CCC(N)=O)NC(=O)[C@H](CC(=O)O)NC(=O)[C@H](CCCCN)NC(=O)[C@H](CC(C)C)NC(=O)[C@H](Cc1ccc(O)cc1)NC(=O)[C@H](CCCNC(=N)N)NC(=O)[C@H](CCC(=O)O)NC(=O)[C@@H](NC(=O)[C@H](C)NC(=O)[C@H](CC(C)C)NC(=O)[C@@H](NC(=O)[C@@H](N)CCCNC(=N)N)[C@@H](C)CC)C(C)C)C(=O)N[C@@H](Cc1c[nH]c2ccccc12)C(=O)NCC(=O)N[C@@H](CS)C(=O)N[C@@H](CO)C(=O)O | - | . | . | . | . | -
O=C(CSc1c2c(nc3ccc(Cl)cc13)CCCC2)N1CCN(c2ccc(Cl)cc2)CC1 | . | 11.6µM | 16.4µM | . | . | .
Cc1cccc(NC(=O)Cn2c(=O)c3cccn3c3ccccc32)c1C | . | - | - | . | . | .
Cc1ccc(CNC(=O)Cn2ccn(-c3ccc(F)cc3)c(=O)c2=O)cc1 | . | - | - | . | . | .
O=C(C[C@H]1CC[C@@H](NS(=O)(=O)c2ccccc2)[C@@H](CO)O1)NCc1ccc(Cl)c(Cl)c1 | . | 21µM | 21µM | . | - | .
CC(C)C[C@@H](CC(=O)N[C@H](CC(=O)N[C@@H]1CCNC[C@H]1C(=O)N[C@H](CC(=O)N[C@@H](CCC(=O)O)CC(=O)O)CC(C)C)C(C)C)NC(=O)[C@@H]1CCCC[C@H]1N | - | . | . | . | . | -
SMILES | RORg inh | TDP1 cell CPT | DT40 TDP1 no CPT | ELG1 DNA repair | IL1B secr inh | VP16 counter
CCOC(=O)C1=C(C)OC2(O)c3ccccc3C(=O)C12O (stereo unspecified) | - | ? | 21µM | - | - | -
O=C(COc1ccc(S(=O)(=O)NC2CCCCC2)cc1)N1CCN(c2ccc(F)cc2)CC1 | - | 16.4µM | 20.6µM | 9.2µM | - | ?
O=C(COC(=O)c1c[nH]c2ccccc12)NC1CCCC1 | . | - | - | ? | - | .
Nc1cc2cccnc2cc1Cl | . | - | - | . | - | .
CN(CC(=O)Nc1ccccc1F)CC(=O)Nc1ccc(F)c(F)c1F | - | - | - | - | - | -
O=C1C2C3C=CC(c4ccccc4)(C2C(=O)N1c1cccc(Cl)c1)C1C(=O)N(c2cccc(Cl)c2)C(=O)C31 (stereo unspecified) | - | 14.6µM | 14.6µM | - | - | -
O=C(NCC1CCCCC1)c1ccc(F)c(S(=O)(=O)N2CCOCC2)c1 | . | - | ? | - | - | .
Cc1onc(-c2ccccc2Cl)c1C(=O)Nc1nc2ccc(S(C)(=O)=O)cc2s1 | - | 8.2µM | 9.2µM | ? | - | -
CC(C)=C1C2CCC1C1C(=O)N(NC(=O)COc3ccc(Cl)c(C)c3)C(=O)C21 (stereo unspecified) | - | - | - | - | -68 | -
COc1ccc(NC(=O)C2(C)CCN2Cc2ccc(OC(C)C)cc2)cc1OC (stereo unspecified) | . | ? | ? | . | - | .
Cc1cccc(-n2ccnc2SCC(=O)c2c(N)n(C3CC3)c(=O)[nH]c2=O)c1C | . | ? | - | - | - | .
CCn1c(SCC(=O)N2CCc3ccccc32)nnc1-c1c[nH]c2ccccc12 | - | ? | 20.6µM | ? | - | -
O=C(Nc1ccc(Cl)cc1)c1csc([C@@H]2C[C@H](O)[C@@H](CO)O2)n1 | . | ? | - | . | - | .
O=C(NCC(c1cccnc1)N1CCN(c2ccc(F)cc2)CC1)OCc1ccccc1 (stereo unspecified) | 13µM | ? | 15µM | ? | - | ?
Cc1onc(COc2ccccc2O)c1Br | - | - | - | ? | - | -
O=C(Nc1ccc(F)c(Cl)c1)c1cc(C2CCCN(S(=O)(=O)c3cccc4cccnc34)C2)on1 (stereo unspecified) | . | ? | 26µM | . | - | .
CCOC(=O)c1sc2nc(NC(=O)COc3ccccc3)sc2c1C | - | ? | 18µM | - | - | -
CN(C)CCC(Oc1ccccc1OCc1ccccc1)c1ccccc1 (stereo unspecified) | . | ? | 16µM | . | -90 | .
COc1ccc(Nc2nc(N)nc(CN3CCC(C)CC3)n2)cc1 | - | - | - | ? | - | -[10 µM]
O=C(NC1CC1)C1CCN(S(=O)(=O)c2cc([N+](=O)[O-])ccc2Cl)CC1 | . | - | - | ? | - | .
S=C(NCCc1ccc(Cl)cc1)NC1CC1 | 2.5µM | - | - | - | - | 8.9µM
Cc1ccc(/C=C(\C#N)c2nn(-c3ccccc3)c(N)c2C#N)cc1 | ? | ? | 14.6µM | - | ? | -
COc1ccc(CC(=O)Nc2nnc(C(C)C)s2)cc1OC | - | - | - | - | - | -
O=C(CS(=O)(=O)c1ccc(F)cc1)N1CCN(c2ccccc2)CC1 | . | - | - | ? | - | .
COc1cccc(-c2ccc3ncnc(NCc4cnc(C)cn4)c3c2)c1 | - | 23µM | 15µM | . | . | ?
Cc1ccc(Cl)cc1N1CCN(C(=O)c2ccc3c(c2)CCN3S(=O)(=O)c2ccccc2)CC1 | . | 9.2µM | 10µM | . | . | .
